PubChem BioAssay
Records with an inconclusive call do not appear. Calls of active or inactive are those of the source. Unless noted, no stated cut-off is given here; in the data, active means inhibition above about 80%; inactive means the rest.

Legend:
[1] = growth inhibition of DIPG glioma cells, dose response, cell-based, SU-DIPG-XVII, MIPE5.0, CellTiter-Glo, qHTS (AID 1347060; cut-off not given, nearly all actives have AC50 up to about 26 µM); conditions: SU-DIPG-XVII viability, CellTiter-Glo ATP luminescence
[2] = SU-DIPG-XXV glioma cell viability, MIPE5.0 library, qHTS (AID 1347068; cut-off not given, nearly all actives have IC50 up to about 30 µM)
[3] = sensitizers of A549 cells to miR-34 induction, primary screen, imaging, A549 dox-inducible miR-34, nuclei and caspase counts (AID 1347080;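 active means compounds whose cell count with miR-34 switched on is under 0.7 times the count with it off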); conditions: A549 miR-34 inducible, Hoechst nuclei count, 48 h
[4] = modifiers of HSF1 nuclear foci, imaging, Selleck Cancer Library (AID 1347162; in the data active means plate-normalised HSF1 focus index below about 0.46); conditions: human cells, at 10 µM; SSMD: measured here: HSF1 foci SSMD mean; cell count: measured here: cell number; plate-normalised HSF1 focus index: stronger effect = lower value
[5] = survival rescue of mitochondrial mutant cells in low glucose, primary screen, MELAS cybrids, Rieske KO mouse fibroblasts, CellTiter-Glo (AID 1508586;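 active means mean z-score across replicates of 1.96 or higher in either the MELAS or the Rieske mutant cell line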;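 further: z relative to plate mean and SD of compound and empty wells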)
[6] = LFS_MB_P medulloblastoma growth inhibition, cell-based, chromothripsis tumors, cisplatin or BGB combos (AID 1671449); conditions: LFS_MB_P medulloblastoma cells;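 further: cells exposed for 96 hours; 0% = vehicle DMSO and 100% = killing by high DMSO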
[7] = HDN33 neuroblastoma growth inhibition, cell-based, chromothripsis tumors, cisplatin or BGB combos (AID 1671450); conditions: HDN33 neuroblastoma cells, stronger effect = higher value;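 further: cells exposed to compound for four days; 0% = vehicle DMSO and 100% = cell killing by high DMSO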
[8] = ICB984 medulloblastoma cell growth inhibition, synergistic combos for chromothripsis tumors, cisplatin or BGB combos (AID 1671451; call rule not given here;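 further: cells exposed for 96 hours before readout; 0% = vehicle DMSO and 100% = killing by high DMSO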); conditions: ICB984 medulloblastoma cells, drug combinations, stronger effect = higher value
[9] = LFS_MB_1R medulloblastoma cell growth inhibition, synergistic combos for chromothripsis tumors, cisplatin or BGB combos (AID 1671452); conditions: LFS_MB_1R medulloblastoma cells, stronger effect = higher value;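 further: cells exposed for 96 hours before readout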
[10] = HTB85 osteosarcoma cell growth inhibition, synergistic combos for chromothripsis tumors, BGB or cisplatin IC20 combos (AID 1671453); conditions: HTB85 osteosarcoma cells, drug combinations, stronger effect = higher value;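 further: cells exposed for 96 hours before readout; 0% = vehicle DMSO and 100% = high DMSO killing control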
[11] = CRL2098 osteosarcoma cell growth inhibition, synergistic combos for chromothripsis tumors, BGB or cisplatin IC20 combos (AID 1671454); conditions: CRL2098 osteosarcoma cells, drug combinations, stronger effect = higher value;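 further: cells exposed for 96 h before readout; 0% = vehicle DMSO and 100% = killing by high DMSO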
[12] = HD-MB03 medulloblastoma cell growth inhibition, synergistic combos for chromothripsis tumors, BGB or cisplatin IC20 combos (AID 1671455; in the data active means inhibition above about 83%;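 further: 0% = vehicle DMSO and 100% = high DMSO as cytotoxic control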); conditions: HD-MB03 medulloblastoma cells, stronger effect = higher value
[13] = UWB1.289 ovarian carcinoma cell growth inhibition, synergistic combos for chromothripsis tumors, BGB or cisplatin combos (AID 1671456); conditions: UWB1.289 ovarian carcinoma cells, stronger effect = higher value;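 further: cells exposed to compound for four days; 0% = vehicle DMSO and 100% = killing by high DMSO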
[14] = LFS_MB_2R medulloblastoma cell growth inhibition, synergistic combos for chromothripsis tumors, cisplatin combos (AID 1671457); conditions: LFS_MB_2R medulloblastoma cells, stronger effect = higher value;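 further: cells exposed to compound for four days before readout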
[15] = MDA-MB-436 breast carcinoma cell growth inhibition, synergistic combos for chromothripsis tumors, BGB or cisplatin combos (AID 1671458; call rule not given here;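 further: cells exposed for 96 hours; 0% = vehicle DMSO and 100% = killing by high DMSO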); conditions: MDA-MB-436 breast carcinoma growth inhibition, drug combinations, stronger effect = higher value
[16] = UWB1.289_BRCA1 ovarian cancer growth, cell-based, BGB or cisplatin combinations (AID 1671459); conditions: UWB1.289 BRCA1 ovarian carcinoma, drug combinations, stronger effect = higher value
[17] = human astrocyte viability loss, single and combined drugs, cytotoxicity control for chromothriptic childhood tumor combination screen, cell-based, BGB or cisplatin IC20 combos (AID 1671460); conditions: Human astrocytes, drug combinations, stronger effect = higher value;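 further: cells exposed to compounds for 96 hours before viability readout; 0% = vehicle and 100% = killing control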
[18] = growth inhibition of BT084 medulloblastoma cells, cell-based, ICGC_MB145, cisplatin and BGB IC40 combos (AID 1671461); conditions: drug combinations, stronger effect = higher value;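 further: cells exposed to drugs for 96 hours; 0% = vehicle DMSO and 100% = high DMSO full killing control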
[19] = growth inhibition of RCMB18 medulloblastoma cells, cell-based, cisplatin and BGB IC40 combos (AID 1671462); conditions: stronger effect = higher value;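 further: cells exposed to compound for four days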
[20] = growth inhibition of CRL1545 osteosarcoma cells, cell-based, cisplatin and BGB IC20 combos (AID 1671464); conditions: stronger effect = higher value;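 further: cells exposed to compound for 96 hours before readout; 0% = vehicle DMSO and 100% = high DMSO killing control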
[21] = measured here: combination with BGB IC40, at 0.05 µM
[22] = measured here: with BGB IC20 combination, at 0.5 µM
[23] = measured here: with cisplatin IC20 combination, at 0.5 µM
[24] = measured here: combination with cisplatin, at 0.5 µM
[25] = measured here: combination with cisplatin, at 5 µM

Question: For Nc1nc(OCc2cc(Br)cs2)c2[nH]cnc2n1, which outcome [1] is on record?
Answer: inactive

Question: And the outcome [2]?
Answer: inactive

Question: What about the fold change ([3]; stronger effect = lower value, cell number ratio, induced over uninduced) of the same molecule?
Answer: 0.799 (inactive)

Question: What about the fold change ([3]; measured here: relative caspase fold change +Dox/-Dox) of the same molecule?
Answer: 0.415

Question: And the cell count ([3]; measured here: total cells with miR-34 induction, stronger effect = lower value)?
Answer: 7150

Question: What about the cell count ([3]; measured here: total cells without miR-34 induction) of the same molecule?
Answer: 8940

Question: And the SSMD [4]?
Answer: 3.47

Question: And the cell count [4]?
Answer: 6820

Question: And the plate-normalised HSF1 focus index [4]?
Answer: 1.21 (inactive)

Question: What about the z-score ([5]; MELAS cybrid survival, CellTiter-Glo 48 h, stronger effect = higher value) of the same molecule?
Answer: -0.686 (inactive)

Question: And the z-score ([5]; Rieske KO mouse fibroblast survival, CellTiter-Glo 72 h)?
Answer: -2.22

Question: What about the inhibition ([6]; at 0.5 µM, stronger effect = higher value) of the same molecule?
Answer: -8.6% (inactive)

Question: And the inhibition ([6]; measured here: combination with BGB IC20, at 0.005 µM)?
Answer: 6.06%

Question: And the inhibition ([6]; measured here: combination with BGB IC40, at 0.005 µM)?
Answer: -17.9%

Question: What about the inhibition [6, 21] of the same molecule?
Answer: -7.49%

Question: And the inhibition ([6]; measured here: combination with cisplatin, at 0.5 µM, stronger effect = higher value)?
Answer: -32.7%

Question: What about the inhibition ([6]; measured here: combination with cisplatin, at 5 µM, stronger effect = higher value) of the same molecule?
Answer: 3.43%

Question: And the inhibition ([7]; BGB combo, at 5 µM)?
Answer: -14.7%

Question: And the inhibition ([7]; at 0.5 µM)?
Answer: -12.4% (inactive)

Question: And the inhibition ([7]; cisplatin combo, at 5 µM)?
Answer: -19.8%

Question: And the inhibition [7, 22]?
Answer: -15.1%

Question: What about the inhibition [7, 23] of the same molecule?
Answer: -16.6%

Question: What about the inhibition ([7]; single agent, at 5 µM) of the same molecule?
Answer: -22.4%

Question: And the inhibition ([8]; BGB IC20 combo, at 0.005 µM)?
Answer: -4.27%

Question: What about the inhibition ([8]; BGB IC40 combo, at 0.005 µM) of the same molecule?
Answer: -37.5%

Question: What about the inhibition ([8]; BGB IC40 combo, at 0.05 µM) of the same molecule?
Answer: -11.8%

Question: What about the inhibition ([8]; at 0.5 µM) of the same molecule?
Answer: -22.3% (inactive)

Question: What about the inhibition ([8]; cisplatin combo, at 0.05 µM) of the same molecule?
Answer: -16.3%

Question: And the inhibition ([8]; cisplatin combo, at 0.5 µM)?
Answer: -26.5%

Question: And the inhibition ([8]; cisplatin combo, at 5 µM)?
Answer: -13.8%

Question: And the inhibition ([8]; measured here: 5 uM single agent, at 5 µM)?
Answer: 4.33%

Question: What about the inhibition ([9]; at 0.5 µM) of the same molecule?
Answer: -20.5% (inactive)

Question: What about the inhibition [9, 21] of the same molecule?
Answer: -27%

Question: What about the inhibition [9, 24] of the same molecule?
Answer: -33.3%

Question: What about the inhibition [9, 25] of the same molecule?
Answer: -35.3%

Question: What about the inhibition ([10]; at 0.5 µM) of the same molecule?
Answer: -18.8% (inactive)

Question: What about the inhibition ([10]; measured here: with BGB IC20, at 0.5 µM) of the same molecule?
Answer: -10.7%

Question: What about the inhibition ([10]; measured here: with BGB IC20, at 5 µM) of the same molecule?
Answer: -21.3%

Question: And the inhibition ([10]; measured here: with cisplatin IC20, at 0.5 µM)?
Answer: -23.3%

Question: What about the inhibition ([10]; measured here: with cisplatin IC20, at 5 µM) of the same molecule?
Answer: -10.7%

Question: What about the inhibition ([10]; single agent, at 5 µM) of the same molecule?
Answer: -17.4%

Question: And the inhibition ([11]; at 0.5 µM)?
Answer: -32.8% (inactive)

Question: What about the inhibition ([11]; measured here: combination with BGB at IC20, at 0.5 µM) of the same molecule?
Answer: -25.4%

Question: What about the inhibition ([11]; measured here: combination with cisplatin at IC20, at 0.5 µM) of the same molecule?
Answer: -22.4%

Question: And the inhibition ([12]; at 0.5 µM)?
Answer: -4.96% (inactive)

Question: And the inhibition ([12]; measured here: combo with BGB at IC20, at 0.5 µM)?
Answer: -7.38%

Question: And the inhibition ([12]; measured here: combo with cisplatin at IC20, at 0.5 µM)?
Answer: -2.87%

Question: And the inhibition ([13]; at 0.5 µM)?
Answer: 7.84% (inactive)

Question: What about the inhibition ([13]; measured here: inhibition with BGB combination, at 0.05 µM) of the same molecule?
Answer: -1.57%

Question: What about the inhibition ([13]; measured here: inhibition with cisplatin combination, at 0.05 µM) of the same molecule?
Answer: -17.8%

Question: What about the inhibition ([14]; at 0.5 µM) of the same molecule?
Answer: 18.8% (inactive)

Question: And the inhibition [14, 24]?
Answer: -4.84%

Question: What about the inhibition [14, 25] of the same molecule?
Answer: 6.55%

Question: What about the inhibition ([15]; at 0.5 µM) of the same molecule?
Answer: -3.23% (inactive)

Question: And the inhibition ([15]; measured here: BGB combination, at 0.5 µM)?
Answer: 4.51%

Question: What about the inhibition ([15]; measured here: BGB combination, at 5 µM) of the same molecule?
Answer: 3.71%

Question: And the inhibition ([15]; measured here: cisplatin combination, at 0.5 µM)?
Answer: -3.58%

Question: And the inhibition ([15]; measured here: cisplatin combination, at 5 µM)?
Answer: 5.35%

Question: What about the inhibition ([16]; BGB combination, concentration series, at 5 µM) of the same molecule?
Answer: -10.7%

Question: What about the inhibition ([16]; at 0.5 µM) of the same molecule?
Answer: -6.34% (inactive)

Question: What about the inhibition ([16]; cisplatin combination, concentration series, at 5 µM) of the same molecule?
Answer: 8.18%

Question: What about the inhibition ([17]; at 0.5 µM) of the same molecule?
Answer: -4.57% (inactive)

Question: What about the inhibition ([17]; measured here: combo with BGB IC20, at 0.5 µM) of the same molecule?
Answer: 2.71%

Question: And the inhibition ([17]; measured here: combo with cisplatin IC20, at 0.5 µM)?
Answer: -8.58%

Question: What about the inhibition ([18]; at 0.5 µM) of the same molecule?
Answer: -0.821% (inactive)

Question: And the inhibition ([18]; cisplatin combination, at 0.5 µM)?
Answer: -10.5%

Question: What about the inhibition ([18]; cisplatin combination, at 5 µM) of the same molecule?
Answer: 2.83%

Question: What about the inhibition ([18]; measured here: BGB IC40 combination 0.05 uM, at 0.05 µM) of the same molecule?
Answer: -9.82%

Question: And the inhibition ([18]; single agent, at 5 µM)?
Answer: 4.08%

Question: And the inhibition ([19]; at 0.5 µM)?
Answer: -7.44% (inactive)

Question: What about the inhibition ([19]; cisplatin combo, at 5 µM) of the same molecule?
Answer: -2.67%

Question: What about the inhibition ([19]; measured here: BGB IC40 combination, at 0.05 µM) of the same molecule?
Answer: 1.72%

Question: And the inhibition [19, 24]?
Answer: -25.9%

Question: And the inhibition ([19]; single agent, at 5 µM)?
Answer: -0.712%

Question: What about the inhibition ([20]; at 0.5 µM) of the same molecule?
Answer: -8.12% (inactive)

Question: What about the inhibition [20, 22] of the same molecule?
Answer: -32.5%

Question: And the inhibition [20, 23]?
Answer: 4.06%

Question: What about the inhibition ([20]; single agent, at 0.05 µM) of the same molecule?
Answer: 5.05%

Question: What about the inhibition ([20]; single agent, at 5 µM) of the same molecule?
Answer: -19.6%
